Consider five molecules from ChEMBL document CHEMBL1961873, “Compounds: GSK PKIS; Assays: Nanosyn kinase panel” (2012).

Assay [1] concerns the target Calcium/calmodulin-dependent protein kinase type II subunit alpha (Homo sapiens) (UniProt Q9UQM7). Particulars: at 1 µM.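 Further: reported value is a mean percent inhibition of CAMK2A.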
Assay [2] addresses Calcium/calmodulin-dependent protein kinase type II subunit delta (Homo sapiens) (UniProt Q13557). The conditions noted are these: at 0.1 µM.
For assay [3] the target is unchanged. The conditions noted are these: at 1 µM.
For assay [4], the target named is T1, Calcium/calmodulin-dependent protein kinase type IV (Homo sapiens) (UniProt Q16566).
T1 sequence (whole entry): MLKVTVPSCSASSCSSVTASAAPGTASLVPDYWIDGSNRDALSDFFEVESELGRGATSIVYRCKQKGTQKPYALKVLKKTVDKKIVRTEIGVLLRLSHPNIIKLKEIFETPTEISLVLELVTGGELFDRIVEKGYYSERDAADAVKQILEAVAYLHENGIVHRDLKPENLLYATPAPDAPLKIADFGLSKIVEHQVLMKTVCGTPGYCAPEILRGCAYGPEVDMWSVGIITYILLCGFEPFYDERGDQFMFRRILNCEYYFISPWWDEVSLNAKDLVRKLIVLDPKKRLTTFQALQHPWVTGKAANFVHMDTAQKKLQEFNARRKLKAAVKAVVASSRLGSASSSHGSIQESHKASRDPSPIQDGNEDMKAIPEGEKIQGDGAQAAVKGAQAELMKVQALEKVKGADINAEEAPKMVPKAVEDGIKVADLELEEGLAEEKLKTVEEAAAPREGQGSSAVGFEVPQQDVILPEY
The conditions noted are these: at 0.1 µM.

Assay [5] has as its target T1, Calcium/calmodulin-dependent protein kinase type IV (Homo sapiens). The conditions noted are these: at 1 µM.
Assay [6] has as its target T2, Serine/threonine-protein kinase Chk1 (Homo sapiens) (UniProt O14757).
T2 sequence (whole entry): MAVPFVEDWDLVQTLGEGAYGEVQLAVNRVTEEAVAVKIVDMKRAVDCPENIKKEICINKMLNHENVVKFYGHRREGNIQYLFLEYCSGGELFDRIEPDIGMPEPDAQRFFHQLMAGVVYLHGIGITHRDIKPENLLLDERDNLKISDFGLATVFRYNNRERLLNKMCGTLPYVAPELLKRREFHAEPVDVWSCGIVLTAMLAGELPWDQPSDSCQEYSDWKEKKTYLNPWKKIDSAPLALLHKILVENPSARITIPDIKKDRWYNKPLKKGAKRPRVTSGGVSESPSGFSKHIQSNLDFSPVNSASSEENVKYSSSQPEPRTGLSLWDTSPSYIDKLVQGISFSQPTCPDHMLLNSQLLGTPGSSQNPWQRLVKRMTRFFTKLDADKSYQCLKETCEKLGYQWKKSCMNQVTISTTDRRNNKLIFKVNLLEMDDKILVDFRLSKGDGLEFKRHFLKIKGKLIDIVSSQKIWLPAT
Particulars: at 0.1 µM.

Assay [7] addresses T2, Serine/threonine-protein kinase Chk1 (Homo sapiens). The conditions noted are these: at 1 µM.
For assay [8], the target named is Serine/threonine-protein kinase Chk2 (Homo sapiens) (UniProt O96017). The conditions noted are these: at 0.1 µM.
Serine/threonine-protein kinase Chk2 (Homo sapiens), sequence (O96017 whole entry): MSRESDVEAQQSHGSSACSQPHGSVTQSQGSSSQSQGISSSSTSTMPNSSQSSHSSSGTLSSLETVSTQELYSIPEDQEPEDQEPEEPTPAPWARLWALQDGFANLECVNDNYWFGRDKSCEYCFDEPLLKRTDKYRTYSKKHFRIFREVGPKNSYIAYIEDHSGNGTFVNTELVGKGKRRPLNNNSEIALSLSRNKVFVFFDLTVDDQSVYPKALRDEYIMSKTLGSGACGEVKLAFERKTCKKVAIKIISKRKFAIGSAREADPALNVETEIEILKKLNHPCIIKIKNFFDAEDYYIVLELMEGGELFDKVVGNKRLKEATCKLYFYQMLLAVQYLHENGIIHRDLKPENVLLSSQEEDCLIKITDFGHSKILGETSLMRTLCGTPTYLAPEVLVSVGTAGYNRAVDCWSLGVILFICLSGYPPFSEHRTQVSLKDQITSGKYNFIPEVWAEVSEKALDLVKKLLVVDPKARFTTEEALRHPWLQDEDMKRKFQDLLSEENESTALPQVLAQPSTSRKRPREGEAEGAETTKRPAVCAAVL
Assay [9] shares this target. Particulars: at 1 µM.
The target of assay [10] is Death-associated protein kinase 1 (Homo sapiens) (UniProt P53355). Particulars: at 0.1 µM.
Death-associated protein kinase 1 (Homo sapiens), sequence (P53355 whole entry, looked up): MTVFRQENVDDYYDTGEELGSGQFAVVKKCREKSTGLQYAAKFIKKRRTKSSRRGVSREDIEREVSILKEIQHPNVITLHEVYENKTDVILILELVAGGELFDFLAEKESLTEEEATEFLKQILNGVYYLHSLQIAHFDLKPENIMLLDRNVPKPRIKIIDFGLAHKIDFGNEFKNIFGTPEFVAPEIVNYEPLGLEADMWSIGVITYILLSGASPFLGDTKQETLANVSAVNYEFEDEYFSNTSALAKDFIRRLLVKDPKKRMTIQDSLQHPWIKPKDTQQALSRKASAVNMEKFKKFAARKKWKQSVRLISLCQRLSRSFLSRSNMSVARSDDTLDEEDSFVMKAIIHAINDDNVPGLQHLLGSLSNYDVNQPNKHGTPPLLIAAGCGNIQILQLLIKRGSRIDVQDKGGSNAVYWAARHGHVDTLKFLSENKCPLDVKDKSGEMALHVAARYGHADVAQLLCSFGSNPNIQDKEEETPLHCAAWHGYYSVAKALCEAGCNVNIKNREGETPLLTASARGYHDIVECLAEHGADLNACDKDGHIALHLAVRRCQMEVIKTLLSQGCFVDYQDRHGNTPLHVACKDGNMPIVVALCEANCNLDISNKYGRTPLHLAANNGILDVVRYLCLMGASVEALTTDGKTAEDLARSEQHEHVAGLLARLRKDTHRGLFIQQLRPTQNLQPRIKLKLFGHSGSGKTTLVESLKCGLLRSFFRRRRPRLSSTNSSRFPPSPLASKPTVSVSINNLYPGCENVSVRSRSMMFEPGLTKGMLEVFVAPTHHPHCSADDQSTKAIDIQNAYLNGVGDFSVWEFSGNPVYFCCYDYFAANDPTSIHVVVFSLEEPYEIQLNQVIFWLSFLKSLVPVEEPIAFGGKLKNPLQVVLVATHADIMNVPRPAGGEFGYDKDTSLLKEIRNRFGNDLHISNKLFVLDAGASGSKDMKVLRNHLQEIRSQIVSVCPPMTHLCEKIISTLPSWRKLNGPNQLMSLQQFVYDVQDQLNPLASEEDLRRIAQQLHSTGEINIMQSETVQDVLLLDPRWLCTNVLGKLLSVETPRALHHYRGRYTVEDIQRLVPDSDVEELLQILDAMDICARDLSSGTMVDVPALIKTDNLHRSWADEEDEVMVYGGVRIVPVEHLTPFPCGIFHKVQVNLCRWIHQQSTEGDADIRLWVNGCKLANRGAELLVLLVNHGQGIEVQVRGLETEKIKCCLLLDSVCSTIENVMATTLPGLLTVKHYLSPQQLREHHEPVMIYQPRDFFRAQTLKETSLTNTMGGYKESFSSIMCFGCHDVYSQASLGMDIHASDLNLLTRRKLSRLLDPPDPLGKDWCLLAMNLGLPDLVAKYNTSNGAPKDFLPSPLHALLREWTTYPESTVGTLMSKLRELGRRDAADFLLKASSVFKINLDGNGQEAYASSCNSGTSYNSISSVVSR
Assay [11] shares this target. The conditions noted are these: at 1 µM.
Assay [12] concerns the target T3, Serine/threonine-protein kinase DCLK2 (Homo sapiens) (UniProt Q8N568).
T3 sequence (whole entry): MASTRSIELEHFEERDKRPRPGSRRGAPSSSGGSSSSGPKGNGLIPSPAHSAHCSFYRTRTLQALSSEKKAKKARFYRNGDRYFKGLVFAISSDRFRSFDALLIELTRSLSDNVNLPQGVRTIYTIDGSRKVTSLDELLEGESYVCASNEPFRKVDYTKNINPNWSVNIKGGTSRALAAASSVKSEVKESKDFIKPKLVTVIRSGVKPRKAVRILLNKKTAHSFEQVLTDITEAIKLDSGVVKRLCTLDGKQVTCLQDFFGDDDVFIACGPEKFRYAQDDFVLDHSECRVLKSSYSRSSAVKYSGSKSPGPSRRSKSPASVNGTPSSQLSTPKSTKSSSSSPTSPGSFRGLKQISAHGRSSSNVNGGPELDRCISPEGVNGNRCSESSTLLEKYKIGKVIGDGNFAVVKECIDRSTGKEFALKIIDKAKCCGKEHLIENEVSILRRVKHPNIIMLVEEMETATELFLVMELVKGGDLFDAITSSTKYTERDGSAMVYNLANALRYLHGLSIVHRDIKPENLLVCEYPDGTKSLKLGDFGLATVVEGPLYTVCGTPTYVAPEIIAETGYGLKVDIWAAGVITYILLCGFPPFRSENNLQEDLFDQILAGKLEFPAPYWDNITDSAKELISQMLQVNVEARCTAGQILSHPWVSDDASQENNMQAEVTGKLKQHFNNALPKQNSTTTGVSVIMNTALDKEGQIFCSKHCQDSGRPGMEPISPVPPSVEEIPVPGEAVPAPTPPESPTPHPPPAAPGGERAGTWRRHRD
The conditions noted are these: at 0.1 µM.

In assay [13] the target is T3, Serine/threonine-protein kinase DCLK2 (Homo sapiens). The conditions noted are these: at 1 µM.
Assay [14] deals with MAP kinase-activated protein kinase 2 (Homo sapiens) (UniProt P49137). Particulars: at 0.1 µM.
MAP kinase-activated protein kinase 2 (Homo sapiens), sequence (P49137 whole entry, looked up): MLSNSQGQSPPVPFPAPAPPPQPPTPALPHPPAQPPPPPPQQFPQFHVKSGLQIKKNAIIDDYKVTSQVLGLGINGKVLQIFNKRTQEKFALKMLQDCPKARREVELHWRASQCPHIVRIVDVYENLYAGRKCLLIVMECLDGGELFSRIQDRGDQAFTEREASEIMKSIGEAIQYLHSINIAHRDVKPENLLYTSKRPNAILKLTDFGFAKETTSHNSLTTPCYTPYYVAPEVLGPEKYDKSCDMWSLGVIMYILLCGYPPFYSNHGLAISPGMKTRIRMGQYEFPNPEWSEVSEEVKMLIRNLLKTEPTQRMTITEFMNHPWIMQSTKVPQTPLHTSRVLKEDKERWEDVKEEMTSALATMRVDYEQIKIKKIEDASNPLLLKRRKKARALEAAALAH
The target is the same in assay [15]. The conditions noted are these: at 1 µM.
Assay [16] addresses MAP kinase-activated protein kinase 3 (Homo sapiens) (UniProt Q16644). The conditions noted are these: at 0.1 µM.
Assay [17] has the same target. The conditions noted are these: at 1 µM.
The target of assay [18] is Serine/threonine-protein kinase MARK1 (Homo sapiens) (UniProt Q9P0L2). Particulars: at 0.1 µM.
Serine/threonine-protein kinase MARK1 (Homo sapiens), sequence (Q9P0L2 whole entry, looked up): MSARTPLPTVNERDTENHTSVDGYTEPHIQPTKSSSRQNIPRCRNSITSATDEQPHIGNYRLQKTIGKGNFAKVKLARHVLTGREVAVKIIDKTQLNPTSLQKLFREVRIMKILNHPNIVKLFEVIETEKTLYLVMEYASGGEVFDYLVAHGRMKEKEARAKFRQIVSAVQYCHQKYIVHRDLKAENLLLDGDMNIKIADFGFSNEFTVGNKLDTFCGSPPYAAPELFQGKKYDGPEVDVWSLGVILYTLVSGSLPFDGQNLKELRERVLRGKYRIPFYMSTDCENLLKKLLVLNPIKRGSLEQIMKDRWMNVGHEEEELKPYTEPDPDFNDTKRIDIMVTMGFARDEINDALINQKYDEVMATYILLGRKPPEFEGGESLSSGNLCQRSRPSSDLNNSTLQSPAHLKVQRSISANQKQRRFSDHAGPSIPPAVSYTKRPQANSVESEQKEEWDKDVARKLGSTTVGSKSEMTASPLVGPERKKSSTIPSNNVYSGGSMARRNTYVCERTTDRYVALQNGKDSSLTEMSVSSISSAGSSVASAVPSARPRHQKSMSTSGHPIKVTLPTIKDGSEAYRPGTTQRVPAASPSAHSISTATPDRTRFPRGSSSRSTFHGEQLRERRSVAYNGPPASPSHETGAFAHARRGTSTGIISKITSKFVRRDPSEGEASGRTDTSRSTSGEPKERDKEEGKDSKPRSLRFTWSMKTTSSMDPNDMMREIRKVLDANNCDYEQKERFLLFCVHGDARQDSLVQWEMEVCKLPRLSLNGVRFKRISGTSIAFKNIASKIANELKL
For assay [19] the target is unchanged. The conditions noted are these: at 1 µM.
The target in assay [20] is MAP/microtubule affinity-regulating kinase 3 (Homo sapiens) (UniProt P27448). Particulars: at 0.1 µM.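 Further: mean percent inhibition of MARK3 kinase activity, measured within the GSK PKIS screening panel.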
MAP/microtubule affinity-regulating kinase 3 (Homo sapiens), sequence (P27448 whole entry, looked up): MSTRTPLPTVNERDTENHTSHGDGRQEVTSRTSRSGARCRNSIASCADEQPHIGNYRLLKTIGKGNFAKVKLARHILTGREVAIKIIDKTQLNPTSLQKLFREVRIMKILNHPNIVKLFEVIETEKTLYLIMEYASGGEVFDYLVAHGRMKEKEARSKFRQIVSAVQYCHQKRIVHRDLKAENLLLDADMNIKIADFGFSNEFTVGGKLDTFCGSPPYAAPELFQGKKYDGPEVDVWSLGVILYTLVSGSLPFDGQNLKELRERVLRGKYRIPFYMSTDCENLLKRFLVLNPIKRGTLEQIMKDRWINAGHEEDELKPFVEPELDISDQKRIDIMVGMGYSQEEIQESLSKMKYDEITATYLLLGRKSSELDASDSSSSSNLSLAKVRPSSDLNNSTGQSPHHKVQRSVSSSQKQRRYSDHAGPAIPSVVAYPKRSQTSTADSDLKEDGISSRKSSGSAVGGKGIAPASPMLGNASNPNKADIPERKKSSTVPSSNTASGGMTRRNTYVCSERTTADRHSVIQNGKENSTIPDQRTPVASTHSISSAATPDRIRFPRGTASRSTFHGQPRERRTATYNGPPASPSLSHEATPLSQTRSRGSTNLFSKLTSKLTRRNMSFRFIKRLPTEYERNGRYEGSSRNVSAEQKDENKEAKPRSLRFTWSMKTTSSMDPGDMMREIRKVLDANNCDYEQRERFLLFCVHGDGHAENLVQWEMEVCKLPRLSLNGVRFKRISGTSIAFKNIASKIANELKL

MAP kinase-activated protein kinase 3 (Homo sapiens), sequence (Q16644 whole entry, looked up): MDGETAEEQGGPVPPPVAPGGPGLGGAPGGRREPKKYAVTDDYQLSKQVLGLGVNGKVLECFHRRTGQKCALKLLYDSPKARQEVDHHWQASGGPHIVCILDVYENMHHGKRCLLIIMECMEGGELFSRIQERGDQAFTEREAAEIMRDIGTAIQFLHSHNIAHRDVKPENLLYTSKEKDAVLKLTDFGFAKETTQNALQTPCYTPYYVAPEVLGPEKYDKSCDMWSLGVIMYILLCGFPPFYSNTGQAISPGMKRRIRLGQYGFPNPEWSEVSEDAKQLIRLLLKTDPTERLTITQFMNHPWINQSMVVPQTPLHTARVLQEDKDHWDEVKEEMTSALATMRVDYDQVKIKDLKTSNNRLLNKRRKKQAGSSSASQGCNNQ
Calcium/calmodulin-dependent protein kinase type II subunit delta (Homo sapiens), sequence (Q13557 whole entry): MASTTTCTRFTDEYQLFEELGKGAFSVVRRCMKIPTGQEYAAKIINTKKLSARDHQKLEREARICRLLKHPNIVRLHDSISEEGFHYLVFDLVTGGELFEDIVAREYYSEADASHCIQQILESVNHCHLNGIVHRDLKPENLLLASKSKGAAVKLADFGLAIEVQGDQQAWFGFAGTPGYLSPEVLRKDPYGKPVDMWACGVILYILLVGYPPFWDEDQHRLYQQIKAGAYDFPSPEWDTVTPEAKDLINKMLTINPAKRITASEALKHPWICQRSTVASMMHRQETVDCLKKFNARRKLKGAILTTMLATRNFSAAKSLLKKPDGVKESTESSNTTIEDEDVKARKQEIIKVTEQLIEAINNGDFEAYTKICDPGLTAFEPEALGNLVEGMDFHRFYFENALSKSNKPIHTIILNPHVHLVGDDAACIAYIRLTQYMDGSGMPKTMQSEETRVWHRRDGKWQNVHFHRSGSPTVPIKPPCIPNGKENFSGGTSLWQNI

`Nc1nccc(C#Cc2cncnc2Nc2ccc(OCc3cccc(F)c3)c(Cl)c2)n1`: the inhibition (in general, the change of the read-out against control, counted positive when it falls) in [1] is 5.08%; in [2], 8.4%; in assay [3], 8.79%; in [4], -0.4%; in [5], 0.61%; in assay [6], 1.22%. In addition, the inhibition is 7.61% in assay [7]; 2.66% in assay [8]; 5.77% in assay [9]; 3.9% in [10]; 5.3% in [11]; 1.36% in assay [12]. For the same molecule, the inhibition stood at 0.82% in assay [13]; 1.66% in [14]; 1.43% in [15]; 2.38% in assay [16]; 4.95% in assay [17]; 5.72% in [18]. Also, the inhibition in [19] came to 10.4%; in assay [20] it was 4.09%.

As for `N#Cc1cccc(Nc2nccc(-c3cnn4ncccc34)n2)c1`, the inhibition is 35.4% in assay [1]; 17.8% in [2]; 63.4% in assay [3]; -1.28% in [4]; -0.33% in [5]; 3% in assay [6]. Moreover, the inhibition in assay [7] stood at 3.73%; in [8] it was 3.25%; in assay [9], 10.6%; in assay [10], 3.73%; in assay [11] it was 3.93%; in assay [12], 2.04%. Further, the inhibition in assay [13] was found to be 0.56%; in [14] it was 2.34%; in assay [15], 1.6%; in assay [16], 2.17%; in assay [17], 5%; in assay [18], 6.5%. Also, the inhibition turned out to be 15.2% in [19] and 2.34% in assay [20].

Consider `COc1ccc(-c2nn3ncccc3c2-c2ccnc(Nc3cccc(C(F)(F)F)c3)n2)cc1`, for which the inhibition in assay [1] was -0.66%; in assay [2], 1.66%; in [3], 0.95%; in assay [4] it was 1.07%; in assay [5], -0.19%; in assay [6] it was 1.85%. Moreover, the inhibition in [7] is -3.09%; in assay [8] it was 2.01%; in [9], 1.61%; in assay [10], 4.24%; in assay [11], 2.26%; in assay [12], -0.87%. The inhibition is -1.41% in assay [13]; 1.58% in assay [14]; 0.39% in assay [15]; 7.94% in assay [16]; 23.9% in [17]; 1.45% in assay [18]. Further, the inhibition came out at 3.55% in [19] and 0.72% in assay [20].

For `Cc1cc(Cl)cc2c1NC(=O)C2=NNc1ccc(S(N)(=O)=O)cc1`, the inhibition in assay [1] was 0.96%; in [2] it was 2.57%; in assay [3] it was -0.12%; in [4], -0.56%; in [5] it was -3.46%; in assay [6], 2.43%. The inhibition came out at 2.86% in [7]; 1.38% in assay [8]; 2.55% in assay [9]; 2.88% in assay [10]; 3.49% in [11]; 1.05% in assay [12]. Also, the inhibition in assay [13] turned out to be 6.07%; in assay [14], 1.56%; in assay [15], 1.44%; in [16] it was 0.78%; in [17], 2.25%; in assay [18], 2.46%. Moreover, the inhibition in assay [19] turned out to be 4.87%; in [20], 3.64%.

Consider `NS(=O)(=O)c1ccc(NC=C2C(=O)Nc3ccc4ncsc4c32)cc1`, for which the inhibition in [1] is 13.7%; in assay [2], 7.83%; in assay [3], 30.6%; in [4], 0.83%; in [5] it was 6.33%; in assay [6] it was 14.5%. Besides, the inhibition came out at 48% in [7]; 7.15% in [8]; 33.2% in assay [9]; 4.96% in [10]; 24.9% in assay [11]; 0.84% in assay [12]. In addition, the inhibition was found to be 7.25% in assay [13]; 2.28% in assay [14]; 4.38% in [15]; 5.09% in assay [16]; 5.58% in assay [17]; 30.8% in [18]. Further, the figures for the inhibition in assay [19] and in assay [20] were 67.3% and 17.8%, respectively.
